Measured values: PubChem BioAssay (EPA / NIEHS)
Active and inactive are the calls of the source. Rule for the calls: active = hit-call score of the fitted dose curve at least 0.9, where 1 is the maximum; inactive = score below 0.9.

Biological target: Hepatocyte nuclear factor 3-beta (Homo sapiens) (UniProt Q9Y261)
Assay: ATG_FoxA2_CIS: Attagene CIS-FACTORIAL HepG2 Assay for human Forkhead box A2 (FOXA2) (AID 2282942)
Settings: HepG2 cis-reporter transcription factor activity, 24 h; actives raise or lower the signal
Method: ATG_CIS is a cell-based, multiplexed-readout assay that uses HepG2, a human liver cell line, with measurements taken at 24 hours after chemical dosing in a 24-well plate.ATG_FoxA2_CIS is one of 52 assay component(s) measured or calculated from the ATG_CIS assay. It is designed to make measurements of mRNA induction, a form of inducible reporter, as detected with fluorescence intensity signals by Reverse transcription polymerase chain reaction (RT-PCR) and Capillary electrophoresis technology.Data from the assay component ATG_FoxA2_CIS was analyzed into 1 assay endpoint. This assay endpoint, ATG_FoxA2_CIS, was analyzed with bidirectional fitting relative to DMSO as the negative control and baseline of activity. Using a type of inducible reporter, measures of mRNA for gain or loss-of-signal activity can be used to understand the reporter gene at the transcription factor-level as they relate to the gene FOXA2. Furthermore, this assay endpoint can be referred to as a primary readout, because this assay has produced multiple assay endpoints where this one serves a reporter gene function. To generalize the intended target to other relatable targets, this assay endpoint is annotated to the dna binding intended target family, where the subfamily is forkhead box protein.
Human liver HepG2 cells are transiently transfected with multiple reporter transcription units (MRTUs) in 6-well plates using FuGene 6 reagent (Roche; 3 ml FuGene/1 mg DNA). The MRTU constructs are regulated by a cis-regulating element (promoter). […] A major difference between the CIS and TRANS system is that in CIS activities of endogenous TFs are measured, whereas the TRANS assay evaluates changes in activities of exogenous, chimeric NR-Gal4 proteins. […] At the end of 24 hour incubation, total RNA was isolated using TriZol reagent (Invitrogen). The isolated RNA is then reverse-transcribed using oligo(dT) primer and Mo-MLV reverse transcriptase (Invitrogen) with DNAse I (Ambion) treatment for 30 min. The one-tenth of the produced cDNA was amplified by PCR using Taq DNA polymerase (Invitrogen) and two reporter sequence-specific primers. The PCR products were fluorescently labeled by primer extension with 6-arboxyfluorescein (6-FAM) 5'-labeled reporter sequence-specific primer (2 min at 95 C, 20 s at 68 C and 10 min at 72 C) and these products were digested with 5U of HpaI (New England Biolabs) for 2h at 37 C. The fragments were purified using Qiaquick PCR columns (Qiagen), analyzed on an ABI 3130xL genetic analyzer (Applied Biosystems) with peak positions identified by using a set of X-rhodamine (ROX)-labeled MapMarker1000 molecular weight standards (BioVentures). The raw capillary electrophoresis data was processed using Attagraph software (Attagene).

Hepatocyte nuclear factor 3-beta (Homo sapiens), sequence (Q9Y261 whole entry, looked up): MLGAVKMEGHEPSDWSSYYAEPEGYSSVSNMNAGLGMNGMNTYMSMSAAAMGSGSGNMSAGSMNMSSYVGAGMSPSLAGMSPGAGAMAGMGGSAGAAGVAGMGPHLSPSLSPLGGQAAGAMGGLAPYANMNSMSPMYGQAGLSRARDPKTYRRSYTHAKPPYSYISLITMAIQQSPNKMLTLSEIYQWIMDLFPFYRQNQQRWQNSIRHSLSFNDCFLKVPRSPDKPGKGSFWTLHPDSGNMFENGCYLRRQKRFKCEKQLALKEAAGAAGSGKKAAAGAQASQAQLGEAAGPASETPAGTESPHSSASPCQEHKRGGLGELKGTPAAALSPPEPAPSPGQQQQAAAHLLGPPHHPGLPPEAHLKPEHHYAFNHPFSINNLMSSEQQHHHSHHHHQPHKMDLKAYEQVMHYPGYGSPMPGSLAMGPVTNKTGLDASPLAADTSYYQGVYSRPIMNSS

SMILES | outcome
ON=C1CCCCC1 | inactive
ClC(c1ccccc1)(c1ccccc1)c1ccccc1 | inactive
COc1ccccc1N=Nc1c(S(=O)(=O)O)cc2cc(S(=O)(=O)O)cc(NC(C)=O)c2c1O | inactive
CN(C)c1cccc(O)c1 | inactive
CC(=O)OCCCc1ccccc1 | inactive
CCCCCCCCCC(=O)OC | inactive
CCCCCCCCCCCCCC(=O)OCC(O)CO (stereo not given) | inactive
CCCCCCC(CO)CCCC (stereo not given) | inactive
C=C(C)CNCC | inactive
C[N+](C)(C)CCCCCC[N+](C)(C)C | inactive
CC(C)(N=C=O)c1cccc(C(C)(C)N=C=O)c1 | inactive
CCCCCC(C)=O | inactive
CCCCCC(C=O)=Cc1ccccc1 | inactive
CCC1(c2ccccc2)C(=O)NCNC1=O | inactive
C[C@H]1O[C@@H](O[C@H]2[C@@H](O)C[C@H](O[C@H]3[C@@H](O)C[C@H](O[C@H]4CC[C@@]5(C)[C@H](CC[C@@H]6[C@@H]5C[C@@H](O)[C@]5(C)[C@@H](C7=CC(=O)OC7)CC[C@]65O)C4)O[C@@H]3C)O[C@@H]2C)C[C@H](O)[C@@H]1O | inactive
C=COCCOCCOC=C | inactive
CC(C)CCCCCCc1ccc(OCCOCCO)cc1 | inactive
CC1=C(Br)C(=O)C(Br)=C/C1=C(/c1ccccc1S(=O)(=O)O)c1cc(Br)c(O)c(Br)c1C | inactive
CC1C2CC(CC2C2CCCC(O)C2)C1(C)C (stereo not given) | inactive
CN1C(=O)c2ccccc2C1=O | inactive

SMILES | outcome
COCCOC(=O)c1ccccc1C(=O)OCCOC | inactive
CC(C)(C)c1ccc(C(=O)O)cc1 | inactive
OCCOCCN1CCN(C2=Nc3ccccc3Sc3ccccc32)CC1 | inactive
CC(C)(C)C1=CC(=O)C(C(C)(C)C)=CC1=O | inactive
CCCCCCOC(=O)C(C)C | inactive
C=C(C#N)C(=O)OCC | inactive
CCOC(=O)C1OC1c1ccccc1 (stereo not given) | inactive
CCCC(=O)OCCc1ccccc1 | inactive
CCCCCCCCN1CCCC1=O | inactive
Cc1cc(S(=O)(=O)O)ccc1N=Nc1c(O)ccc2ccccc12 | inactive
C=C(C)C(=O)OCCOCCOCCOC(=O)C(=C)C | inactive
CN(C)c1ccncc1 | inactive
c1ccc(Oc2ccccc2)cc1 | inactive
CCOc1ccc(NC(=O)CC(C)O)cc1 (stereo not given) | inactive
COC(=O)c1ccc(C)cc1C1=NC(C)(C(C)C)C(=O)N1 (stereo not given) (tested in a mixture with another compound) | inactive
Cc1[nH]c(=O)c(C#N)cc1-c1ccncc1 | inactive
C=CC(=O)OCCC#N | inactive
CCO/C=C1\N=C(c2ccccc2)OC1=O | inactive
C[C@@H]1CCN(C(=O)[C@H](CCCN=C(N)N)NS(=O)(=O)c2cccc3c2NC[C@H](C)C3)[C@@H](C(=O)O)C1 | inactive
COCCOCCOCCO | inactive
